Source: PubChem BioAssay (EPA / NIEHS)
Activity calls are given as the source filed them. Rule for the calls: active = hit-call score of the fitted dose curve at least 0.9, where 1 is the maximum; inactive = score below 0.9.

Columns and labels:
[1] = read-out: TIMP metallopeptidase inhibitor 2 (TIMP2), TIMP2 (gene 7077); assay: BSK_KF3CT_TIMP2: BioMAP Diversity Plus: KF3CT Assay for TIMP metallopeptidase inhibitor 2 (TIMP2) Biomarker Activity (AID 2283071); details: primary human keratinocytes with fibroblasts; actives raise or lower the signal
How it was run: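 Keratinocyte–fibroblast co-culture, 24 h exposure; TIMP-2 ELISA, DMSO-normalised bidirectional fit. Parallel SRB (0.1%, TCA-fixed, 560 nm) total-protein staining gauges cytotoxicity.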

[2] = read-out: Transforming growth factor beta 1 (TGFb1), TGFB1 (gene 7040); assay: BSK_KF3CT_TGFb1: BioMAP Diversity Plus: KF3CT Assay for Transforming growth factor beta 1 (TGFb1) Biomarker Activity (AID 2283072); details: primary human keratinocytes with fibroblasts; actives raise or lower the signal
How it was run: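 Signal changes in either direction, relative to DMSO, define activity here. TGF-b1 is read by ELISA from a human keratinocyte-fibroblast co-culture 24 h post-dose.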

[3] = read-out: C-C motif chemokine 2 (Homo sapiens) (UniProt P13500); assay: BSK_KF3CT_MCP1: BioMAP Diversity Plus: KF3CT Assay for Monocyte Chemoattractant Protein 1 (MCP1/CCL2) Biomarker Activity (AID 2283073); details: primary human keratinocytes with fibroblasts; actives raise or lower the signal
How it was run: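 Human keratinocyte plus foreskin fibroblast primary co-culture exposed to chemical for 24 h. MCP-1 levels measured by ELISA. Bidirectional curve fitting relative to DMSO negative control as baseline.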

[4] = read-out: Matrix Metallopeptidase 9 (MMP9), MMP9 (gene 4318); assay: BSK_KF3CT_MMP9: BioMAP Diversity Plus: KF3CT Assay for Matrix Metallopeptidase 9 (MMP9) Biomarker Activity (AID 2283074); details: primary human keratinocytes with fibroblasts; actives raise or lower the signal;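 for AC50: MMP9 protein level quantified by ELISA in the co-culture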
How it was run: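 Human keratinocyte and foreskin fibroblast co-culture exposed to chemicals for 24 h; MMP9 biomarker measured by ELISA, bidirectional fitting relative to DMSO; cytotoxicity tracked by SRB total protein staining in parallel cultures.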

[5] = read-out: CD40, CD40 (gene 958); assay: BSK_LPS_CD40: BioMAP Diversity Plus: LPS Assay for CD40 Biomarker Activity (AID 2283076); details: primary human HUVEC with PBMC; actives raise or lower the signal
How it was run: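 Primary human umbilical vein endothelial cells co-cultured with peripheral blood mononuclear cells, LPS-stimulated, were dosed with chemical and read 24 h later. CD40 levels were measured by ELISA and fitted bidirectionally against DMSO as negative control and baseline.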

[6] = read-out: E-selectin (Homo sapiens) (UniProt P16581); assay: BSK_LPS_Eselectin: BioMAP Diversity Plus: LPS Assay for Eselectin Biomarker Activity (AID 2283077); details: primary human HUVEC with PBMC; actives raise or lower the signal
How it was run: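 Human umbilical vein endothelial cells co-cultured with peripheral blood mononuclear cells under LPS stimulation; E-selectin measured by ELISA 24 h after chemical dosing. Activity fitted bidirectionally against DMSO as negative control and baseline.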

[7] = read-out: Interleukin-8 (IL8), CXCL8 (gene 3576); assay: BSK_LPS_IL8: BioMAP Diversity Plus: LPS Assay for Interleukin-8 (IL8) Biomarker Activity (AID 2283078); details: primary human HUVEC with PBMC; actives raise or lower the signal
How it was run: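 Human umbilical vein endothelial cells co-cultured with PBMC were stimulated with LPS; IL-8 levels were measured by ELISA 24 h after chemical dosing. Activity was fitted bidirectionally against DMSO as negative control and baseline.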

[8] = BSK_LPS_SRB: Viability Assessment in the BioMAP Diversity Plus: LPS Assay (AID 2283079); details: primary human HUVEC with PBMC;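 note: total protein by sulforhodamine B absorbance as a cytotoxicity measure; measured one day after compound addition; fitted in both directions against DMSO so loss or gain of signal counts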
How it was run: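 Human umbilical vein endothelial cells co-cultured with PBMC (LPS system) were dosed for 24 h. Total protein was stained with 0.1% sulforhodamine B after 10% TCA fixation, read at 560 nm, and fitted bidirectionally against DMSO baseline.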

[9] = read-out: Monocyte Chemoattractant Protein-1 (MCP1), CCL2 (gene 6347); assay: BSK_LPS_MCP1: BioMAP Diversity Plus: LPS Assay for Monocyte Chemoattractant Protein-1 (MCP1) Biomarker Activity (AID 2283081); details: primary human HUVEC with PBMC; actives raise or lower the signal;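 for AC50: secreted MCP-1 protein quantified by ELISA in culture supernatant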
How it was run: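 HUVEC plus PBMC co-culture (human primary cells, LPS system) exposed to test chemical for 24 h; MCP-1 measured by ELISA. Bidirectional curve fitting against DMSO baseline; parallel SRB total-protein staining flags overt cytotoxicity.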

[10] = BSK_LPS_PGE2: BioMAP Diversity Plus: LPS Assay for Prostaglandin E2 (PGE2) Biomarker Activity (AID 2283082); details: primary human HUVEC with PBMC; actives raise or lower the signal;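 for AC50: secreted prostaglandin E2 measured by ELISA in LPS-stimulated co-culture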
How it was run: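 Endpoint derived from bidirectional curve fitting versus DMSO of ELISA-measured PGE2 in LPS-stimulated human primary vascular co-culture (HUVEC with PBMC) harvested at 24 h.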

[11] = read-out: Macrophage colony-stimulating factor (MCSF), CSF1 (gene 1435); assay: BSK_LPS_MCSF: BioMAP Diversity Plus: LPS Assay for Macrophage colony-stimulating factor (MCSF) Biomarker Activity (AID 2283083); details: primary human HUVEC with PBMC; actives raise or lower the signal
How it was run: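 Human umbilical vein endothelial cells co-cultured with peripheral blood mononuclear cells were exposed to compound for 24 h. M-CSF levels were measured by ELISA, and bidirectional curve fitting used DMSO as the negative control and baseline.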

[12] = read-out: Tissue Factor, F3 (gene 2152); assay: BSK_LPS_TissueFactor: BioMAP Diversity Plus: LPS Assay for Tissue Factor Biomarker Activity (AID 2283084); details: primary human HUVEC with PBMC; actives raise or lower the signal
How it was run: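 Human umbilical vein endothelial cells co-cultured with peripheral blood mononuclear cells were dosed and stimulated with LPS. Cell-surface CD142 was quantified by ELISA at 24 h. Activity was fitted bidirectionally against DMSO baseline.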

[13] = read-out: Tumor necrosis factor (Homo sapiens) (UniProt P01375); assay: BSK_LPS_TNFa: BioMAP Diversity Plus: LPS Assay for Tumour Necrosis Factor alpha (TNFa) Biomarker Activity (AID 2283085); details: primary human HUVEC with PBMC; actives raise or lower the signal
How it was run: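 Primary human vascular co-culture of HUVEC and PBMC; TNFa ELISA 24 h after treatment, analysed as increase or decrease relative to DMSO control.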

[14] = read-out: Vascular cell adhesion molecule 1 (VCAM1), VCAM1 (gene 7412); assay: BSK_LPS_VCAM1: BioMAP Diversity Plus: LPS Assay for Vascular cell adhesion molecule 1 (VCAM1) Biomarker Activity (AID 2283086); details: primary human HUVEC with PBMC; actives raise or lower the signal
How it was run: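 Primary human vascular co-culture (umbilical vein endothelium plus PBMC) stimulated with LPS received chemical; 24 h later VCAM-1 was read by ELISA. Overt cytotoxicity was assessed by sulforhodamine B staining of parallel cultures at the same time point.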

[15] = read-out: CD38, CD38 (gene 952); assay: BSK_SAg_CD38: BioMAP Diversity Plus: SAg Assay for CD38 Biomarker Activity (AID 2283087); details: primary human HUVEC with PBMC; actives raise or lower the signal
How it was run: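 Fluorescence ELISA of cell-surface CD38 served as the read-out, with either increase or decrease fitted against DMSO controls. Cells were a human umbilical vein endothelium plus PBMC co-culture under SEB/TSST-1 stimulation, measured 24 h after dosing.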

[16] = read-out: CD40, CD40 (gene 958); assay: BSK_SAg_CD40: BioMAP Diversity Plus: SAg Assay for CD40 Biomarker Activity (AID 2283088); details: primary human HUVEC with PBMC; actives raise or lower the signal
How it was run: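 Human umbilical vein endothelial cells co-cultured with PBMC; CD40 levels measured by ELISA with fluorescence read-out 24 h after chemical dosing. Gain or loss of signal fitted bidirectionally against DMSO baseline.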

[17] = read-out: CD69, CD69 (gene 969); assay: BSK_SAg_CD69: BioMAP Diversity Plus: SAg Assay for CD69 Biomarker Activity (AID 2283089); details: primary human HUVEC with PBMC; actives raise or lower the signal;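 for AC50: cell surface CD69 protein quantified by ELISA with fluorescence detection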
How it was run: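 HUVEC co-cultured with PBMC were dosed with chemical, and CD69 was measured by ELISA with fluorescence read-out 24 h later. Bidirectional curve fitting used DMSO as negative control and activity baseline.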

[18] = read-out: urokinase plasminogen activator (uPA), PLAU (gene 5328); assay: BSK_KF3CT_uPA: BioMAP Diversity Plus: KF3CT Assay for urokinase plasminogen activator (uPA) Biomarker Activity (AID 2283075); details: primary human keratinocytes with fibroblasts; actives raise or lower the signal
How it was run: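 Primary human keratinocyte/foreskin fibroblast co-culture exposed to chemical; uPA measured by ELISA at 24 h. Bidirectional fit versus DMSO, with parallel SRB total-protein staining for cytotoxicity.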

[19] = read-out: Monocyte Chemoattractant Protein-1 (MCP1), CCL2 (gene 6347); assay: BSK_SAg_MCP1: BioMAP Diversity Plus: SAg Assay for Monocyte Chemoattractant Protein-1 (MCP1) Biomarker Activity (AID 2283090); details: primary human HUVEC with PBMC; actives raise or lower the signal
How it was run: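 MCP-1 levels in the endothelial–PBMC SAg co-culture were quantified by ELISA at 24 h post-dosing; both increases and decreases versus DMSO scored. Cytotoxicity monitored by SRB total protein in parallel cultures.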

[20] = read-out: Interleukin-1 alpha (IL1a), IL1A (gene 3552); assay: BSK_LPS_IL1a: BioMAP Diversity Plus: LPS Assay for Interleukin-1 alpha (IL1a) Biomarker Activity (AID 2283080); details: primary human HUVEC with PBMC; actives raise or lower the signal
How it was run: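 Human umbilical vein endothelial cells co-cultured with peripheral blood mononuclear cells were LPS-stimulated and exposed to test chemicals for 24 h. IL-1 alpha was quantified by ELISA, with bidirectional curve fitting against DMSO as the negative control and baseline.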

Measured: AC50

E-selectin (Homo sapiens), sequence (P16581 whole entry, looked up): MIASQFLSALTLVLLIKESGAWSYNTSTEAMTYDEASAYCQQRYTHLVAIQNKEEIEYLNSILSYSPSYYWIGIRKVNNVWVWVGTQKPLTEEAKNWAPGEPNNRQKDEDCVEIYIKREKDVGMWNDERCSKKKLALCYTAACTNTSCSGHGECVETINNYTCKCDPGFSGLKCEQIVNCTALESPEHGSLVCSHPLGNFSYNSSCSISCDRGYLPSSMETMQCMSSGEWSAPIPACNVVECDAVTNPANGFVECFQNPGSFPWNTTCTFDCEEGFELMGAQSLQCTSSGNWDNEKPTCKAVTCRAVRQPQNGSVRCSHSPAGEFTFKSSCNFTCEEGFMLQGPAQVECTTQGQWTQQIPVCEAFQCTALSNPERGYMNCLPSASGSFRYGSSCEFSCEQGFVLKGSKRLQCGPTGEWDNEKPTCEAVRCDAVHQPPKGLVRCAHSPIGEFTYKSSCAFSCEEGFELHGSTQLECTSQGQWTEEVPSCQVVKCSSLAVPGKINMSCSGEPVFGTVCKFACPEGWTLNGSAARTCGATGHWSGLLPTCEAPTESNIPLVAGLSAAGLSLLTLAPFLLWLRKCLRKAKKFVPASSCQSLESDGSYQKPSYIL
Tumor necrosis factor (Homo sapiens), sequence (P01375 whole entry, looked up): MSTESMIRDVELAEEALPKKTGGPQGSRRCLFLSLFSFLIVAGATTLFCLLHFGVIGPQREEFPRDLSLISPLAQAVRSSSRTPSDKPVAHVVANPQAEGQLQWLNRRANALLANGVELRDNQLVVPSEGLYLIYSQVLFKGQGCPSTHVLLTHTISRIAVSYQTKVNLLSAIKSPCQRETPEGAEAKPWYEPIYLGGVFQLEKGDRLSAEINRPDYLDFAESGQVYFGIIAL

c1ccc2n[nH]nc2c1
inactive: [1] | [2] | [3] | [4] | [5] | [6] | [7] | [8] | [9] | [10] | [11] | [12] | [13] | [14] | [15] | [16] | [17]

O=C(O)Cc1cc(I)c(Oc2ccc(O)c(I)c2)c(I)c1
inactive: [1] | [3] | [5] | [6] | [7] | [8] | [9] | [10] | [11] | [12] | [14] | [15] | [16] | [17]
active: [2] 29.9 µM | [4] 20 µM | [13] 13 µM

CC(=O)N1CCN(c2ccc(OC[C@H]3CO[C@](Cn4ccnc4)(c4ccc(Cl)cc4Cl)O3)cc2)CC1
inactive: [3] | [10]
active: [1] 31.5 µM | [2] 29.2 µM | [4] 29.8 µM | [18] 30.8 µM | [5] 11.8 µM | [6] 32.2 µM | [7] 29.9 µM | [8] 20 µM | [9] 31 µM | [13] 36.7 µM | [14] 28.1 µM | [15] 27.4 µM | [16] 24.1 µM | [17] 25.4 µM | [19] 30.1 µM

O=c1c(-c2ccc(O)cc2)coc2cc(O)cc(O)c12
inactive: [1] | [2] | [3] | [18]
active: [5] 14.3 µM | [6] 31.7 µM | [7] 20 µM | [8] 12 µM | [20] 16 µM | [9] 17.9 µM | [10] 10 µM | [11] 14.8 µM | [12] 13.2 µM | [13] 15.8 µM | [14] 13.9 µM | [15] 25.1 µM | [16] 25.6 µM | [17] 20 µM | [19] 18.7 µM

CN(C[C@@H](CC[N+]12CCC(C3CCCCC3)(CC1)CC2)c1ccc(Cl)c(Cl)c1)C(=O)c1cc(C(F)(F)F)cc(C(F)(F)F)c1
inactive: [10]
active: [1] 7.76 µM | [2] 7.34 µM | [3] 9.72 µM | [4] 7.39 µM | [18] 10.5 µM | [5] 19.1 µM | [6] 26.4 µM | [7] 24.8 µM | [8] 24.6 µM | [20] 18.4 µM | [9] 23.4 µM | [11] 23.6 µM | [13] 13.7 µM | [14] 31.3 µM | [15] 13.3 µM | [16] 20 µM | [17] 21.9 µM | [19] 17.1 µM

NC(=O)c1nc(-c2cccc(-c3cc(F)ccc3OCC(F)(F)C(F)(F)F)c2)n[nH]1
active: [1] 35 µM | [2] 36.1 µM | [3] 34 µM | [18] 43.1 µM | [5] 22.6 µM | [6] 37.7 µM | [7] 33.7 µM | [8] 31.6 µM | [20] 41.4 µM | [9] 33.6 µM | [10] 38.2 µM | [11] 29.4 µM | [12] 33.4 µM | [13] 37.4 µM | [14] 35.3 µM | [15] 29.5 µM | [16] 26.9 µM | [17] 26.2 µM | [19] 29 µM
